PubChem BioAssay (NCATS)
“And” between values parts separate entries of the source, which are not always exact repeats. Equal values may be shown once. Results filed as inconclusive are left out. The source made the active and inactive calls. Calls follow the shape of the dose curve; as a rule, active = well fitted curve in the direction sought with a large enough effect; inconclusive = small, poorly fitted or top-dose-only effect, or another doubt; inactive = no such curve, though single readings can be large; an effect the other way counts as inactive or inconclusive.

Key:
[1] = qHTS of pediatric cancer cell lines to identify multiple opportunities for drug repurposing: Primary screen for BT-12 cells (AID 1347101); also: nearly all actives have a fitted effect of over 25% in size
How it was run: (§1)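 Cells (500-1,000/well) rested 5 h, then received compounds for 48 h; metabolically active cells were measured by CellTiter-Glo luminescence. Final concentrations spanned up to 46 µM (MIPE, 11-point) or 0.59 nM-46 µM (NPC, 8-point) in primary screens, 11-point in follow-ups.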

[2] = qHTS of pediatric cancer cell lines to identify multiple opportunities for drug repurposing: Primary screen for Rh18 cells (AID 1347102); also: nearly all actives have a fitted effect of over 65% in size
How it was run: (§2)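 Viability after 48 h compound treatment at 37C, 500-1,000 cells/well, read as ATP luminescence with CellTiter-Glo. Primary screens used 11-point (MIPE, 0.78 nM-46 µM) or 8-point (NPC, 0.59 nM-46 µM) final concentrations; follow-up screens used 11-point dilutions.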

[3] = qHTS of pediatric cancer cell lines to identify multiple opportunities for drug repurposing: Primary screen for OHS-50 cells (AID 1347103); also: nearly all actives have a fitted effect of over 40% in size
How it was run: as §1

[4] = qHTS of pediatric cancer cell lines to identify multiple opportunities for drug repurposing: Primary screen for RD cells (AID 1347104); also: nearly all actives have a fitted effect of over 55% in size
How it was run: (§3)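 Following a 5-hour attachment period, cells at 500-1,000/well received compounds and were cultured for 48 hours. CellTiter-Glo was added and luminescence read to estimate viable, metabolically active cells.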

[5] = qHTS of pediatric cancer cell lines to identify multiple opportunities for drug repurposing: Primary screen for MG 63 (6-TG R) cells (AID 1347105); also: nearly all actives have a fitted effect of over 50% in size
How it was run: as §3

[6] = qHTS of pediatric cancer cell lines to identify multiple opportunities for drug repurposing: Primary screen for control Hh wild type fibroblast cells (AID 1347106); also: nearly all actives have a fitted effect of over 55% in size
How it was run: as §2

[7] = qHTS of pediatric cancer cell lines to identify multiple opportunities for drug repurposing: Primary screen for Rh30 cells (AID 1347107); also: nearly all actives have a fitted effect of over 75% in size
How it was run: as §2

[8] = qHTS of pediatric cancer cell lines to identify multiple opportunities for drug repurposing: Primary screen for Rh41 cells (AID 1347108); also: nearly all actives have a fitted effect of over 70% in size
How it was run: as §3

[9] = qHTS of pediatric cancer cell lines to identify multiple opportunities for drug repurposing: Confirmatory screen for NB1643 cells (AID 1347109); also: nearly all actives have a fitted effect of over 45% in size
How it was run: as §2

[10] = qHTS of pediatric cancer cell lines to identify multiple opportunities for drug repurposing: Confirmatory screen for A673 cells (AID 1347110);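 also: cells exposed to compound for 48 h before the viability read; nearly all actives have a fitted effect of over 65% in size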
How it was run: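 A673 cells seeded at 500-1,000 cells/well, rested 5 h, then dosed; primary MIPE 11-point (0.78 nM to 46 µM), NPC (0.59 nM to 46 µM); confirmatory 11-point. CellTiter-Glo luminescence after 48 h.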

[11] = qHTS of pediatric cancer cell lines to identify multiple opportunities for drug repurposing: Confirmatory screen for LAN-5 cells (AID 1347113); also: nearly all actives have a fitted effect of over 65% in size
How it was run: as §2

[12] = qHTS of pediatric cancer cell lines to identify multiple opportunities for drug repurposing: Confirmatory screen for SJ-GBM2 cells (AID 1347116); also: nearly all actives have a fitted effect of over 60% in size
How it was run: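 Viability measured as metabolically active cells via CellTiter-Glo luminescence following 48 hours of compound exposure, 11-point dilutions in confirmatory testing. 500-1,000 cells/well plated 5 hours before dosing; controls were DMSO and 2.3 µM bortezomib.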

[13] = qHTS of pediatric cancer cell lines to identify multiple opportunities for drug repurposing: Confirmatory screen for BT-37 cells (AID 1347117); also: nearly all actives have a fitted effect of over 55% in size
How it was run: as §2

[14] = qHTS of pediatric cancer cell lines to identify multiple opportunities for drug repurposing: Confirmatory screen for MG 63 (6-TG R) cells (AID 1347119); also: nearly all actives have a fitted effect of over 55% in size
How it was run: as §2

[15] = qHTS of pediatric cancer cell lines to identify multiple opportunities for drug repurposing: Confirmatory screen for control Hh wild type fibroblast cells (AID 1347121); also: nearly all actives have a fitted effect of over 70% in size
How it was run: as §2

[16] = qHTS of pediatric cancer cell lines to identify multiple opportunities for drug repurposing: Confirmatory screen for U-2 OS cells (AID 1347122); also: nearly all actives have a fitted effect of over 65% in size
How it was run: as §2

[17] = qHTS of pediatric cancer cell lines to identify multiple opportunities for drug repurposing: Confirmatory screen for RD cells (AID 1347124)
How it was run: as §2

[18] = qHTS of pediatric cancer cell lines to identify multiple opportunities for drug repurposing: Confirmatory screen for BT-12 cells (AID 1347112); also: nearly all actives have a fitted effect of over 55% in size
How it was run: as §2

[19] = qHTS of pediatric cancer cell lines to identify multiple opportunities for drug repurposing: Confirmatory screen for NB-EBc1 cells (AID 1347115);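 also: cells exposed to compound for 48 h before the viability read; nearly all actives have a fitted effect of over 45% in size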
How it was run: as §2

[20] = qHTS of pediatric cancer cell lines to identify multiple opportunities for drug repurposing: Confirmatory screen for Rh18 cells (AID 1347125); also: nearly all actives have a fitted effect of over 55% in size
How it was run: as §2

Measured: Potency
Potency is read from the fitted curve at half-maximal effect.

CCOC(=O)C(C)Oc1cccc2c(=O)n(CC(=O)Nc3ccc4c(c3)OCCO4)ccc12 (configuration not stated)
inactive: [1] | [2] | [3] | [4] | [5] | [6] | [7]

COc1ccc(C2(C#N)CCC(C(=O)O)CC2)cc1OC1CCCC1 (configuration not stated)
inactive: [1] | [2] | [3] | [4] | [5] | [6] | [7] | [8]

Cc1nc(-c2ccc(OCC(C)C)c(C#N)c2)sc1C(=O)O
inactive: [1] | [2] | [3] | [4] | [5] | [6] | [7] | [8]

Cc1nc2n(c(=O)c1CCN1CCC(c3noc4cc(F)ccc34)CC1)CCCC2
inactive: [1] | [2] | [3] | [4] | [5] | [6] | [7]

COc1cc(OC)c(C(=O)CCCN2CCCC2)c(OC)c1
inactive: [1] | [2] | [3] | [4] | [5] | [6] | [7] | [8]

NC(=O)Cc1cccc(C(=O)c2ccccc2)c1N
inactive: [1] | [2] | [3] | [4] | [5] | [6] | [7] | [8]

O=c1c(O)c(-c2ccc(O)cc2O)oc2cc(O)cc(O)c12
inactive: [1] | [2] | [3] | [4] | [5] | [6] | [7]

Nc1cccc2c1CN(C1CCC(=O)NC1=O)C2=O (configuration not stated)
inactive: [1] | [2] | [3] | [4] | [5] | [6] | [7] | [8]

COc1c2occc2cc2ccc(=O)oc12
inactive: [1] | [2] | [3] | [4] | [5] | [6] | [7] | [8]

CC(C)c1ccc2oc3nc(N)c(C(=O)O)cc3c(=O)c2c1
inactive: [1] | [2] | [3] | [4] | [5] | [6] | [7] | [8]

COc1ccc2cc([C@H](C)C(=O)O)ccc2c1
inactive: [1] | [2] | [3] | [4] | [5] | [6] | [7] | [8]

COc1c(O)cc2c(c1O)[C@@H]1O[C@H](CO)[C@@H](O)[C@H](O)[C@H]1OC2=O
inactive: [1] | [2] | [3] | [4] | [5] | [6] | [7] | [8]

C=CCc1cc(OC)c(O)c(C(=O)NCCO)c1
inactive: [1] | [2] | [3] | [4] | [5] | [6] | [7] | [8]

CC1=C(C)C(=O)C(C(CCCCCC(=O)O)c2ccccc2)=C(C)C1=O (configuration not stated)
inactive: [1] | [2] | [3] | [4] | [5] | [6] | [7] | [8]

N=C(N=C(N)N)N1CCOCC1
inactive: [1] | [2] | [3] | [4] | [6] | [7] | [8]

CCN(CC)C(=S)SSC(=S)N(CC)CC
active: [1] 15.3 nM and 72.7 nM and 174 nM | [2] 33.2 nM and 70 nM and 376 nM | [3] 43.2 nM | [4] 11.8 nM and 35.1 nM and 150 nM | [5] 37.2 nM | [6] 166 nM and 111 nM and 1.19 µM | [8] 13.2 nM and 70 nM | [9] 8270 nM | [10] 522 nM | [11] 147 nM | [12] 1310 nM | [13] 414 nM | [16] 11700 nM | [17] 4650 nM
inactive: [14] | [15]

CC(S)C(=O)NCC(=O)O (configuration not stated)
not listed: [10] | [12] | [16] | [17]
inactive: all other assays above

CS(=O)(=O)OCCCCOS(C)(=O)=O
active: [10] 16500 nM
not listed: [11] | [12] | [13]
inactive: all other assays above

O=C1NC(=O)C(c2ccccc2[N+](=O)[O-])=C1Nc1ccc(O)c(Cl)c1
inactive: [1] | [2] | [3] | [4] | [6] | [7]

O=C(CS(=O)Cc1ccco1)NCC=CCOc1cc(CN2CCCCC2)ccn1 (configuration not stated)
inactive: [1] | [2] | [3] | [4] | [6] | [7] | [8]

CC(C)C[C@H](NC(=O)[C@H](Cc1ccccc1)NC(=O)c1cnccn1)B(O)O
active: [1] 43.2 nM | [2] 29.6 nM | [3] 87.1 nM | [4] 53.1 nM | [5] 23.5 nM | [6] 74.3 nM | [7] 93.5 nM | [9] 36.9 nM | [10] 46.5 nM | [18] 46.5 nM | [11] 32.9 nM | [19] 46.5 nM | [12] 32.9 nM | [13] 46.5 nM | [14] 20.8 nM | [15] 827 nM | [16] 58.5 nM | [17] 41.4 nM | [20] 46.5 nM
